Article PMC10726135, “HNF4α isoforms regulate the circadian balance between carbohydrate and lipid metabolism in the liver”
In all, about 18,000 sequences were measured (“log2 normalized intensity”: median about 0.36, highest 2% from about 7.3 on). The entries come from a sample that favours the highest values as a whole.

Molecular target: T1, HNF4alpha8 (COS-7 nuclear extract) (Homo sapiens, UniProt P41235-5 1-452)
T1 sequence: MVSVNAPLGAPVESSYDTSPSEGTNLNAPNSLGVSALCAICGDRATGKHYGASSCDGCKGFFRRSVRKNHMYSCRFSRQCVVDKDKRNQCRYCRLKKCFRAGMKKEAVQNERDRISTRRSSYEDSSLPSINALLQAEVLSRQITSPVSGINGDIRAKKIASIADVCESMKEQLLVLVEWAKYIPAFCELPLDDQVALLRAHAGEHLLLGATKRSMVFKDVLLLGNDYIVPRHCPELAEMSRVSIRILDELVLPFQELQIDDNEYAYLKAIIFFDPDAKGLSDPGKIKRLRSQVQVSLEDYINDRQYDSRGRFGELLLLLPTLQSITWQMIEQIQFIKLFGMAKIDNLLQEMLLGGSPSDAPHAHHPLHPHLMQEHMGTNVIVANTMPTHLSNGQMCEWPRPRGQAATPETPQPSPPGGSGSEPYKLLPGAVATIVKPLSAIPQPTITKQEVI
Assay: protein-binding microarray; COS-7 nuclear extract on double-stranded Agilent 4x180k PBM; binding buffer, salt, pH and temperature not given in the material; high values mean tight binding
Conditions: chain copies: 2; label: 3' end of strand 1 on the slide; dsDNA, one strand shown
How it was run: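 Double-stranded oligonucleotides of ~60 nt, representing ~44,000 test sequences in quadruplicate, made up a custom Agilent SurePrint G3 4x180k array. Nuclear extracts from COS-7 cells transiently transfected by CaPO4 with a human HNF4α isoform expression vector were applied, and bound HNF4α was imaged at 2-µm resolution on an Agilent G2565CA scanner. Binding signal refers to the background-corrected, normalized gProcessedSignal output of Agilent software.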

| Sequence | binding signal |
| --- | --- |
| GTCAAAACTTTGTTTGAGTTCCAAAGTCCAGCCTAGGGAGATTAGAGTATCGGTCGA | 7.18 log2 normalized intensity |
| GGACTTCGAATGGTATGCTAGAGTACTTGGGCCTAGGGAGATTAGAGTATCGGTCGA | 1.51 log2 normalized intensity |
| TGAGACATGAATCCATCCCACCTCACTTATGCCTAGGGAGATTAGAGTATCGGTCGA | 1.12 log2 normalized intensity |
| TTACTGGACTTGATCCATTCTACCCCTGTGGCCTAGGGAGATTAGAGTATCGGTCGA | 2.82 log2 normalized intensity |
| CCTCCTGTGGTAATAAGTTGGTGGACGCTGGCCTAGGGAGATTAGAGTATCGGTCGA | 1.13 log2 normalized intensity |
| CTTAGAATCGAATTGTGAAACTCAGAATCAGCCTAGGGAGATTAGAGTATCGGTCGA | -0.796 log2 normalized intensity |
| TACAGGCGTGAGCCACCGCGCCCCGCCCCCGCCTAGGGAGATTAGAGTATCGGTCGA | 6.17 log2 normalized intensity |
| ACAAGGAGTCTCCACTATGACCTGTGCTTTGCCTAGGGAGATTAGAGTATCGGTCGA | 2.18 log2 normalized intensity |
| TTGGACTCTGCCACTGGTTTGCACACACCAGCCTAGGGAGATTAGAGTATCGGTCGA | 1.94 log2 normalized intensity |
| AAAGAGATTGGACTTTGGCCTGTGAATCCAGCCTAGGGAGATTAGAGTATCGGTCGA | 9.05 log2 normalized intensity |
| GTTTTACAAACACAATGGAAGGCTGTATGTGCCTAGGGAGATTAGAGTATCGGTCGA | 0.119 log2 normalized intensity |
| GACCTTTGGACTTGATAGAGTTTAAGTCTTGCCTAGGGAGATTAGAGTATCGGTCGA | 7.2 log2 normalized intensity |
| TCAGAGCTTGAAAAGTCTTTCTGCCAAAGTGCCTAGGGAGATTAGAGTATCGGTCGA | 0.513 log2 normalized intensity |
| GGGAAGCTGTGTGAAGTGACTTGCCCTGTTGCCTAGGGAGATTAGAGTATCGGTCGA | 2.3 log2 normalized intensity |
| TCTCAGGTGAGCAGAGGGAGGACAAAGTTCGCCTAGGGAGATTAGAGTATCGGTCGA | 5.01 log2 normalized intensity |
| CCCCACCCGCGGTCCGTCCCTCCTGGTCGAGCCTAGGGAGATTAGAGTATCGGTCGA | 3.57 log2 normalized intensity |
| TGGTACTATGACCTTTCACCTTTTAGCTTGGCCTAGGGAGATTAGAGTATCGGTCGA | 6.25 log2 normalized intensity |
| ATCACATTCTAATCCTCTGGTCTTTGCCCCGCCTAGGGAGATTAGAGTATCGGTCGA | 5 log2 normalized intensity |
| ACATTTTTATCCTTTTTTGAAGGTTAAAGTGCCTAGGGAGATTAGAGTATCGGTCGA | 3 log2 normalized intensity |
| CTATAGTTATCTCTGCTGATAGCATAAAGCGCCTAGGGAGATTAGAGTATCGGTCGA | 0.212 log2 normalized intensity |
| ATCAGAGCTGGATGTGAGTTATGACTACTTGCCTAGGGAGATTAGAGTATCGGTCGA | 0.62 log2 normalized intensity |
| GCAAACCTACCTGAACTTTGCCCCAGAGGAGCCTAGGGAGATTAGAGTATCGGTCGA | 6.74 log2 normalized intensity |
| CCTCTGAAAACTTTTACTGGGAAGAGATAAGCCTAGGGAGATTAGAGTATCGGTCGA | -0.817 log2 normalized intensity |
| GTGCTCCCTCCCCCTGCATGAACCTTTGCTGCCTAGGGAGATTAGAGTATCGGTCGA | 3.72 log2 normalized intensity |
| CAAACGAGACTTTGGACTTTGGACTTGGGAGCCTAGGGAGATTAGAGTATCGGTCGA | 10.9 log2 normalized intensity |
| ATGGAGCTGGAGGGCAAAGGTCAGAGGCTGGCCTAGGGAGATTAGAGTATCGGTCGA | 6.88 log2 normalized intensity |
| CAGGAGTCGGGAGGTAGGGGTGGCGGGTTGGCCTAGGGAGATTAGAGTATCGGTCGA | 0.403 log2 normalized intensity |

| Sequence | binding signal |
| --- | --- |
| TGCACATTCCCTCCAGCAGGGGATGCCCTTGCCTAGGGAGATTAGAGTATCGGTCGA | 2.84 log2 normalized intensity |
| AATGCACTGGTGACTTTAAGTTGACTCCAAGCCTAGGGAGATTAGAGTATCGGTCGA | -0.366 log2 normalized intensity |
| TTCACAGAGCAAGGGTCCAGATTAGAGCACGCCTAGGGAGATTAGAGTATCGGTCGA | 2.52 log2 normalized intensity |
| GAAGCTGGTAGCATGGCTCAGTCCAAGTCCGCCTAGGGAGATTAGAGTATCGGTCGA | 0.896 log2 normalized intensity |
| CCTTGGATCTCCTGCACCTGAACTTTGCTCGCCTAGGGAGATTAGAGTATCGGTCGA | 6.94 log2 normalized intensity |
| TAAGCTACTGAAAATGACCTTTGTTCCCTGGCCTAGGGAGATTAGAGTATCGGTCGA | 9.03 log2 normalized intensity |
| CCGCCCACCCTTTTTTTTCTTTCTTTTCCCGCCTAGGGAGATTAGAGTATCGGTCGA | 1.46 log2 normalized intensity |
| TGGTTTTCCAATCTGGTGAAAGATGATGAGGCCTAGGGAGATTAGAGTATCGGTCGA | 0.365 log2 normalized intensity |
| TTGGCTCTTATGTCCCTCCTGACCTTTGGAGCCTAGGGAGATTAGAGTATCGGTCGA | 9.16 log2 normalized intensity |
| AATCATGGGCCCACAGATGATCAAAGGTCAGCCTAGGGAGATTAGAGTATCGGTCGA | 7.91 log2 normalized intensity |
| ATTATCTGCTTTTATGACCTTTGACTGCAGGCCTAGGGAGATTAGAGTATCGGTCGA | 7.32 log2 normalized intensity |
| AAACATCAAGGAAGAGAACTCCCTATCCCCGCCTAGGGAGATTAGAGTATCGGTCGA | 1.36 log2 normalized intensity |
| AGTCACACACACCTGTGTCCCCCAGGTCCAGCCTAGGGAGATTAGAGTATCGGTCGA | 3.56 log2 normalized intensity |
| TTGATATTTATCAAGATGAACTTTGACCCAGCCTAGGGAGATTAGAGTATCGGTCGA | 11.2 log2 normalized intensity |
| ATGCTGGTCTCCTTGCCCCACCCCCCACCCGCCTAGGGAGATTAGAGTATCGGTCGA | 7.48 log2 normalized intensity |
| ATTGGCTTGGCTGTGTCCCTTGACCAAAGGGCCTAGGGAGATTAGAGTATCGGTCGA | 2.62 log2 normalized intensity |
| GCAGTTCCTGATCTTTGACCTGGAGCATGAGCCTAGGGAGATTAGAGTATCGGTCGA | 5.34 log2 normalized intensity |
| ATTCCCTCCAGCAGGGGATGCCCTTTGACCGCCTAGGGAGATTAGAGTATCGGTCGA | 9.35 log2 normalized intensity |
| AGCCTACCCACCCACACCTCCCCTTTGTTTGCCTAGGGAGATTAGAGTATCGGTCGA | 3.22 log2 normalized intensity |
| CCCCCGCAACTATTTATGAGTCTTGGGAATGCCTAGGGAGATTAGAGTATCGGTCGA | 0.709 log2 normalized intensity |
| TGGGGTCTCGCTGCTTCGGCCTTTGACCTCGCCTAGGGAGATTAGAGTATCGGTCGA | 8.46 log2 normalized intensity |
| AAATATTGTCAGTGAGGAATGTGCAAACGGGCCTAGGGAGATTAGAGTATCGGTCGA | 0.32 log2 normalized intensity |
| CCCACCCCCACGCCCCCCAGCGGAAGTCCAGCCTAGGGAGATTAGAGTATCGGTCGA | 6.82 log2 normalized intensity |
| GACATGCAGTATGGGGACTTTGGACTCCTGGCCTAGGGAGATTAGAGTATCGGTCGA | 8.41 log2 normalized intensity |
| AAATCCCCGCCTTTGACACAGGCGACCTTCGCCTAGGGAGATTAGAGTATCGGTCGA | 4.58 log2 normalized intensity |
| AGATTCGGTGAGGGATTGTTTAGGTACAAAGCCTAGGGAGATTAGAGTATCGGTCGA | 1.25 log2 normalized intensity |
| CTCTCCCTCCTCTCTGAGCAGTCAAACTGGGCCTAGGGAGATTAGAGTATCGGTCGA | 1.89 log2 normalized intensity |
